# Counter-ions that a name gives are not always drawn.
# Columns and labels:
# Conditions in all cases: compound concentration in added solution (µM; 5 µl added to 20 µl cells): 10; 18 h
# [1] = system: A431; experiment: LBPA endosome anti-LBPA integrated intensity (sum per cell), Z-score; higher = more LBPA staining
# How it was run: (§1)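 Reported values are Z-scores from AcuityXpress normalisation of per-cell integrated LBPA or filipin staining. HeLa MZ or A431 cells (3,500/well in 20 µl) were seeded onto 5 µl of 10 µM compound solution in duplicate 384-well plates, incubated 18 h, fixed in 4% PFA, stained and imaged at 20×. MetaXpress segmentation measured the intensity over the whole cell or within LBPA endosomes.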
# [2] = system: HeLa MZ; experiment: as above
# How it was run: as §1
# [3] = system: A431; experiment: whole-cell filipin (free cholesterol) integrated intensity, Z-score; higher = more cholesterol staining
# How it was run: as §1
# [4] = system: HeLa MZ; experiment: as above
# How it was run: as §1
# [5] = system: A431; experiment: filipin (cholesterol) integrated intensity within LBPA endosomes, Z-score; higher = more cholesterol in LBPA endosomes
# How it was run: as §1
# [6] = system: HeLa MZ; experiment: as above
# How it was run: as §1
Compound,LBPA endosome anti-LBPA integrated intensity (z-score) [1],LBPA endosome anti-LBPA integrated intensity (z-score) [2],whole-cell filipin (z-score) [3],whole-cell filipin (z-score) [4],filipin (z-score) [5],filipin (z-score) [6]
O=C1c2ccccc2C(=O)C1c1ccccc1 [Phenindione],-0.457,0.398,-0.346,-0.343,-0.498,-0.468
"Cc1cn([C@H]2C[C@H](N=[N+]=[N-])[C@@H](CO)O2)c(=O)[nH]c1=O [Zidovudine, AZT]",-0.815,-0.853,-0.904,0.114,-0.643,-0.555
CC(=O)Nc1c(I)c(C(=O)N[C@H]2C(O)O[C@H](CO)[C@@H](O)[C@@H]2O)c(I)c(N(C)C(C)=O)c1I (stereo partly drawn) [Metrizamide],-0.495,-0.295,-0.527,-0.9,-0.561,-0.597
CCOC(=O)C(C)(C)Oc1ccc(Cl)cc1 [Clofibrate],-0.34,-0.523,-0.116,-0.429,-0.352,-0.657
CCCN(CCC)S(=O)(=O)c1ccc(C(=O)O)cc1 [Probenecid],-0.546,-0.569,-0.756,-0.679,-0.526,-0.61
C[C@@H](O)[C@H]1C(=O)N2C(C(=O)O)=C(S[C@@H]3CN[C@H](C(=O)N(C)C)C3)[C@H](C)[C@H]12 [Meropenem],-0.501,-0.52,0.0963,-0.649,-0.531,-0.725
C#C[C@]1(OC(C)=O)CC[C@H]2[C@@H]3CCC4=CC(=NO)CC[C@@H]4[C@H]3CC[C@@]21CC (mixture of isomers) [Norgestimate],-0.26,1.65,0.197,0.173,-0.31,0.087
CC[C@]12CCCN3CCc4c(n(c5ccccc45)[C@@](O)(C(=O)OC)C1)[C@@H]32 [Vincamine],-0.234,0.384,-0.552,-1.23,-0.453,-0.216
CCOc1ccccc1OCC1CNCCO1 (stereo not drawn) [Viloxazine hydrochloride],-0.217,0.639,-0.124,-0.0106,-0.346,-0.261
CC(C(=O)O)c1ccc2c(c1)Cc1cccnc1O2 (stereo not drawn) [Pranoprofen],-0.52,-0.228,-0.251,-0.607,-0.527,-0.553
O=C(NC(Cc1cc(=O)[nH]c2ccccc12)C(=O)O)c1ccc(Cl)cc1 (stereo not drawn) [Rebamipide],-0.421,-0.707,-0.0406,0.196,-0.423,-0.367
CC(NCCC(c1ccccc1)c1ccccc1)c1ccccc1 (stereo not drawn) [Fendiline hydrochloride],,1.29,,0.948,,2.94
CC(C)n1c(/C=C/C(O)CC(O)CC(=O)O)c(-c2ccc(F)cc2)c2ccccc21 (stereo not drawn) [Fluvastatin sodium salt],,-1.11,,-0.754,,-0.372
Cc1ccc(C(=O)c2ccc(CC(=O)O)n2C)cc1 [Tolmetin sodium salt dihydrate],-0.35,-0.0177,-0.301,-0.429,-0.412,-0.483
O=C(O)CN(CCN(CC(=O)O)CC(=O)O)CCN(CC(=O)O)CC(=O)O [Pentetic acid],-0.425,-1.12,-0.45,-0.669,-0.443,-0.521
CC(C)(C)CC(C)(C)c1ccc(OCCOCC[N+](C)(C)Cc2ccccc2)cc1 [Benzethonium chloride],,1.55,,-0.53,,0.517
O=C1NCCN1CCN1CCC(c2cn(-c3ccc(F)cc3)c3ccc(Cl)cc23)CC1 [Sertindole],,0.384,,-0.48,,2.2
O=C(NCC(O)CO)c1c(I)c(C(=O)NCC(O)CO)c(I)c(N(CCO)C(=O)CO)c1I (stereo not drawn) [Ioversol],-0.561,-1.26,-0.43,-0.621,-0.499,-0.701
CC1(C)[C@H](C(=O)O)N2C(=O)C[C@H]2S1(=O)=O [Sulbactam],-0.453,-1.27,-0.128,-0.121,-0.375,-0.509
C1CCC(C(CC2CCCCN2)C2CCCCC2)CC1 (stereo not drawn) [Perhexiline maleate],,-0.192,,0.438,,2.62
C=C(NC(=O)C(=C)NC(=O)c1csc(C2=N[C@@H]3c4csc(n4)[C@H]4NC(=O)c5csc(n5)[C@H]([C@](C)(O)[C@@H](C)O)NC(=O)[C@H]5CSC(=N5)/C(=C/C)NC(=O)[C@H]([C@@H](C)O)NC(=O)c5csc(n5)[C@]3(CC2)NC(=O)[C@H](C)NC(=O)C(=C)NC(=O)[C@H](C)NC(=O)[C@H]([C@@H](C)CC)N[C@@H]2C=Cc3c([C@H](C)O)cc(nc3[C@H]2O)C(=O)O[C@@H]4C)n1)C(N)=O [Thiostrepton],,-0.253,,-0.786,,-0.596
COC(=O)Nc1nc2cc([S+]([O-])c3ccccc3)ccc2[nH]1 (stereo not drawn) [Oxfendazol],-0.637,,-0.236,,-0.364,
O=C(CCCCCCC(=O)Nc1ccccc1)NO [Vorinostat],0.0566,,1.83,,-0.414,
CCOC(=O)[C@H](CCc1ccccc1)N[C@@H](C)C(=O)N1CCC[C@H]1C(=O)O [Enalapril maleate],-0.644,-2,-1.09,-0.795,-0.578,-0.713
COc1ccccc1OCC(O)CN1CCN(CC(=O)Nc2c(C)cccc2C)CC1 (stereo not drawn) [Ranolazine],-0.238,1.53,-0.112,-0.533,-0.352,-0.221
O=c1[nH]cc(F)c(=O)[nH]1 [5-fluorouracil],-0.738,,0.716,,-0.862,
COc1cc([C@@H]2c3cc4c(cc3[C@@H](O[C@@H]3O[C@@H]5CO[C@@H](C)O[C@H]5[C@H](O)[C@H]3O)[C@H]3COC(=O)[C@H]23)OCO4)cc(OC)c1O [Etoposide],-0.699,,2.27,,-0.718,
CCN(CC)C(=O)Nc1ccc(OCC(O)CNC(C)(C)C)c(C(C)=O)c1 (stereo not drawn) [Celiprolol HCl],0.0633,0.456,-0.229,-0.152,-0.388,-0.405
